38 compounds from PubChem BioAssay (NCATS) can be followed below.

Results filed as inconclusive are left out. Unmarked numbers belong to inactive results. Activity calls are given as the source filed them. Unless noted, the call rests on the fitted dose curve.
On the % scale 0 is the no-effect control and ±100 the full control effect.

Cytochrome P450 2D6 (Homo sapiens), sequence (P10635 whole entry, looked up): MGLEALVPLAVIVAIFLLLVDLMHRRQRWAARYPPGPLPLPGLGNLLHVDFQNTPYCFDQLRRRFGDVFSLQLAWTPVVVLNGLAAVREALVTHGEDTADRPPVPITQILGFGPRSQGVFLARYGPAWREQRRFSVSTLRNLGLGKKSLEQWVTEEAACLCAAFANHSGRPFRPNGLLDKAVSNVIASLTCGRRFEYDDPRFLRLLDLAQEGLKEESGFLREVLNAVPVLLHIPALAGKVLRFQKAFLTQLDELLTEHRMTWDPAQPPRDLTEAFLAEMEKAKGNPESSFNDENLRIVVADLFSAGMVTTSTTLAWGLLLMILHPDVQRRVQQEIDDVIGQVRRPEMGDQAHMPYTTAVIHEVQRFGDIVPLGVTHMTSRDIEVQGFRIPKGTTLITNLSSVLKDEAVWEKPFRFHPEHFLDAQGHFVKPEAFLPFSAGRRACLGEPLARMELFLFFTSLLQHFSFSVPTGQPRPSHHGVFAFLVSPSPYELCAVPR
Cytochrome P450 2C9 (Homo sapiens), sequence (P11712 whole entry, looked up): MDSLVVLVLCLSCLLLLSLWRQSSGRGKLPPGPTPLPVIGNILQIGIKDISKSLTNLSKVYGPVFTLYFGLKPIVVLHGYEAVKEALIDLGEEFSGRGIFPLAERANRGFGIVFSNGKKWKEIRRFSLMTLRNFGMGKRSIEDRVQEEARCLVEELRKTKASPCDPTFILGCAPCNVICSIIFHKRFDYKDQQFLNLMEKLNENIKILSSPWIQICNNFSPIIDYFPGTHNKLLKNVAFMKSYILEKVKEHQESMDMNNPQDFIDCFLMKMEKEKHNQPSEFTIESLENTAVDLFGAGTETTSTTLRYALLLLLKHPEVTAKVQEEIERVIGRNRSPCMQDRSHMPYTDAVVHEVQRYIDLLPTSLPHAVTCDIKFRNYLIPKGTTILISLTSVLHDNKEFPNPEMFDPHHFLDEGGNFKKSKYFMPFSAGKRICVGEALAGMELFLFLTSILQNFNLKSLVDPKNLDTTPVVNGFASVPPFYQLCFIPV

The target of one experiment is Cytochrome P450 2D6 (Homo sapiens) (UniProt P10635). The experiment in a line: Cytochrome P450 family 2 subfamily D member 6 (CYP2D6) small molecule antagonists: luciferase biochemical (cell-free) qHTS assay (AID 1645840; active means well fitted curve in the direction sought with a large enough effect in the repeat runs; an effect the other way counts as inactive or inconclusive; further: nearly all actives have a fitted effect of over 55% in size; further: potency means the concentration at half of the fitted maximal effect). The following applies: P450-Glo CYP2D6 enzyme, luciferin luminescence, 1 h; series mostly up to 57.4 µM; activity change, negative = inhibition: at the top concentration. The gist of the method:
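P450-Glo luminescent screen: recombinant CYP2D6 enzyme–proluciferin substrate mix preincubated with compound 10 min at room temperature, then NADPH regeneration added for 1 h at room temperature. Detection reagent added for 20 min; luciferin light read as relative luminescence units.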
(qHTS replaces the single test concentration by a dilution series.)
`CCOP(=S)(OCC)Oc1ccc2c(C)c(Cl)c(=O)oc2c1`: the Potency was 15.5 µM (active).

For the compound `CCCCCCCCCCCCCCCCCC(=O)O`, the “activity change, negative = inhibition” value is 13.2%.

For `Clc1ccc(C(c2ccc(Cl)cc2)C(Cl)(Cl)Cl)cc1`, the “activity change, negative = inhibition” value was -21.7%.

A further experiment has as its target Cytochrome P450 2C9 (Homo sapiens) (UniProt P11712). Put plainly: Cytochrome P450 family 2 subfamily C member 9 (CYP2C9) small molecule antagonists: luciferase biochemical (cell-free) qHTS assay (AID 1645842; active means well fitted curve in the direction sought with a large enough effect in the repeat runs; an effect the other way counts as inactive or inconclusive; further: nearly all actives have a fitted effect of over 55% in size; further: potency means the concentration at half of the fitted maximal effect). The note with it: P450-Glo CYP2C9 enzyme assay, luciferin luminescence; series mostly up to 57.4 µM; activity change, negative = inhibition: at the top concentration. In a few lines:
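Luminescence, after 20 min with luciferin detection reagent, reflected CYP2C9 turnover during a 1 h NADPH-driven reaction at 37C. Enzyme-substrate mix contained 0.4% bovine serum albumin and was preincubated with compound 10 min at room temperature.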
For the compound `C=CCC1(C(C)CC)C(=O)NC(=O)NC1=O` (centres undefined), the “activity change, negative = inhibition” value is 4.66%.

On to `CCOP(=S)(OCC)Oc1ccc2c(C)c(Cl)c(=O)oc2c1`, for which the Potency is 6.92 µM (active).

Take `CCCN(CCC)C(=O)Cc1c(-c2ccc(Cl)cc2)nc2ccc(Cl)cn12`: the Potency was 12.3 µM (active).

On to `CCCCCCCCCCCCCCCCCC(=O)O`, for which the “activity change, negative = inhibition” value is 4.55%.

Take `Clc1ccc(C(c2ccc(Cl)cc2)C(Cl)(Cl)Cl)cc1`: the Potency is 2.19 µM (active).

System in another experiment: not listed separately
The experiment in a line: Confirmatory qHTS to identify inhibitors of SARS-CoV-2 cell entry (AID 1645844). Further: nearly all actives have a fitted effect of over 45% in size. Further: potency means the concentration at half of the fitted maximal effect. The following applies: SARS-CoV-2 pseudotyped particle cell entry, luciferase; series mostly up to 57.2 µM; activity, negative = inhibition: at the top concentration. In a few lines: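 Luminescence from a luciferase reporter, read 48 hr after pseudotyped-particle addition, gives entry signal, normalised to spike-bearing PP wells and bald PP lacking fusion protein wells. Cells are Expi293F stably expressing human ACE2, compound-pretreated 1 hr.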
As to `C[n+]1c2cc(N)ccc2cc2ccc(N)cc21` (tested in a mixture with another compound), the Potency is 6.07 µM (active).

In the case of `O=C1CN(/N=C/c2ccc([N+](=O)[O-])o2)C(=O)N1`, the Potency was 21.5 µM (active).

Consider `CNCCC=C1c2ccccc2CCc2ccccc21`, for which the Potency was 21.5 µM (active).

Regarding `COc1cccc2c1C(=O)c1c(O)c3c(c(O)c1C2=O)C[C@@](O)(C(=O)CO)C[C@@H]3O[C@H]1C[C@H](N)[C@@H](O)[C@H](C)O1`, the Potency was 0.0961 µM (active).

With `Cc1cc2c(cc1CC(=O)c1sccc1S(=O)(=O)Nc1onc(C)c1Cl)OCO2`, the “activity, negative = inhibition” value is 0%.

Turning to `Cc1cc(NS(=O)(=O)c2ccc(N)cc2)nc(C)n1`, the “activity, negative = inhibition” value was -10.8%.

Take `Cc1nc2ccc(CN(C)c3ccc(C(=O)N[C@@H](CCC(=O)O)C(=O)O)s3)cc2c(=O)[nH]1`: the Potency was 0.0271 µM (active).

Turning to `Nc1nc2[nH]cc(CCc3ccc(C(=O)N[C@@H](CCC(=O)O)C(=O)O)cc3)c2c(=O)[nH]1`, the Potency was 1.92 µM (active).

As for `CCCCCCNC(=O)n1cc(F)c(=O)[nH]c1=O`, the Potency is 8.57 µM (active).

Take `CC(C)OC(=O)OCOP(=O)(CO[C@H](C)Cn1cnc2c(N)ncnc21)OCOC(=O)OC(C)C`: the Potency is 0.0152 µM (active).

Consider `CCN(CC)C(C)CN1c2ccccc2Sc2ccccc21` (centres undefined), for which the Potency was 0.0383 µM (active).

`COC(=O)C1=C(C)NC(C)=C(C(=O)OCC(C)=O)C1c1ccccc1[N+](=O)[O-]` (centres undefined): the Potency is 34.1 µM (active).

With `Cc1c(C)c2c(c(C)c1O)CCC(C)(COc1ccc(CC3SC(=O)NC3=O)cc1)O2` (centres undefined), the Potency is 34.1 µM (active).

As to `CN1[C@@H]2CC[C@H]1CC(OC(c1ccccc1)c1ccccc1)C2` (some centres undefined), the Potency is 6.81 µM (active).

For `Oc1ccc(Cl)c2cccnc12`, the Potency is 2.71 µM (active).

For `Cc1ccc(Nc2nccc(N(C)c3ccc4c(C)n(C)nc4c3)n2)cc1S(N)(=O)=O`, the Potency was 21.5 µM (active).

Turning to `CC(C)=CCC/C(C)=C/CC/C(C)=C/CCC(=O)OC/C=C(\C)CCC=C(C)C`, the Potency is 9.61 µM (active).

As for `Nc1ccn([C@@H]2O[C@H](CO)[C@@H](O)C2O)c(=O)n1` (some centres undefined), the Potency is 4.29 µM (active).

Take `CCOc1ccc2nc3cc(N)ccc3c(N)c2c1`: the Potency was 24.1 µM (active).

System in another experiment: not listed separately
Put plainly: Cytotoxicity counterscreen for inhibitors of SARS-CoV-2 cell entry (AID 1645845). Further: nearly all actives have a fitted effect of over 50% in size. The following applies: cell viability (SARS-CoV-2 entry assay cells); series mostly up to 57.1 µM; activity change, negative = cytotoxicity: at the top concentration. The gist of the method:
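48 h compound treatment (after 1 h preincubation), HEK293-ACE2 cells, 37 C/5% CO2; ATP luminescence endpoint; normalized to cell wells and media blanks.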
On the technique in general: The purpose of a counterscreen is to sort out artefacts and off-target activity.
As for `Nc1nc(N)nc(-c2cc(Cl)ccc2Cl)n1`, the Potency entry was “inactive”.

Regarding `Cc1cc2nc3c(=O)[nH]c(=O)nc-3n(C[C@H](O)[C@H](O)[C@H](O)CO)c2cc1C`, the “outcome” value is “inactive [at 27.1 µM]”.

In the case of `CCOP(=S)(OCC)Oc1ccc2c(C)c(Cl)c(=O)oc2c1`, the outcome was inactive.

Regarding `Cc1ncc([N+](=O)[O-])n1CC(C)O` (centres undefined), the Potency entry was “inactive”.

With `CNCCC=C1c2ccccc2CCc2ccccc21`, the “activity change, negative = cytotoxicity” value is -26.3%.

Turning to `O=C(CS(=O)Cc1ccco1)NC/C=C\COc1cc(CN2CCCCC2)ccn1` (centres undefined), the compound was classed as inactive.

As for `Cc1cc2c(cc1CC(=O)c1sccc1S(=O)(=O)Nc1onc(C)c1Cl)OCO2`, the Potency result is “inactive”.

Turning to `O=C(O[C@H]1CN2CCC1CC2)N1CCc2ccccc2[C@@H]1c1ccccc1`, the “activity change, negative = cytotoxicity” value is 0.205%.

Consider `Cc1cc(NS(=O)(=O)c2ccc(N)cc2)nc(C)n1`, for which the compound was called inactive.

Turning to `Cc1nc2ccc(CN(C)c3ccc(C(=O)N[C@@H](CCC(=O)O)C(=O)O)s3)cc2c(=O)[nH]1`, the Potency entry was “inactive”.

For the compound `Nc1nc2[nH]cc(CCc3ccc(C(=O)N[C@@H](CCC(=O)O)C(=O)O)cc3)c2c(=O)[nH]1`, the Potency result is “inactive”.

`CC(C)(C)NC[C@H](O)COc1nsnc1N1CCOCC1`: the call was inactive.

In the case of `CC(C)OC(=O)OCOP(=O)(CO[C@H](C)Cn1cnc2c(N)ncnc21)OCOC(=O)OC(C)C`, the “activity change, negative = cytotoxicity” value was -10.9%.

Turning to `C=CC1=C(C(=O)O)N2C(=O)[C@@H](NC(=O)/C(=N\O)c3csc(N)n3)[C@H]2SC1` (stereo in doubt), the “activity change, negative = cytotoxicity” value is -11.3%.

Take `CCN(CC)C(C)CN1c2ccccc2Sc2ccccc21` (centres undefined): the result was inactive.

In the case of `Clc1ccc(C(c2ccc(Cl)cc2)C(Cl)(Cl)Cl)cc1`, the outcome was inactive.

For the compound `COC(=O)C1=C(C)NC(C)=C(C(=O)OCC(C)=O)C1c1ccccc1[N+](=O)[O-]` (centres undefined), the “activity change, negative = cytotoxicity” value was -15.5%.

As for `COc1ccc2cc1Oc1cc3c(cc1OC)CC[N+](C)(C)[C@H]3Cc1ccc(cc1)Oc1c(OC)c(OC)cc3c1[C@@H](C2)[N+](C)(C)CC3`, the compound was classed as inactive.

In the case of `COc1c2occc2cc2ccc(=O)oc12`, the Potency result was “inactive”.

For the compound `Cc1c(C)c2c(c(C)c1O)CCC(C)(COc1ccc(CC3SC(=O)NC3=O)cc1)O2` (centres undefined), the Potency entry was “inactive”.

Turning to `CCOC(=O)NNc1ccc(N(CC)CC(C)O)nn1` (centres undefined), the “activity change, negative = cytotoxicity” value was 0.452%.

On to `CN1[C@@H]2CC[C@H]1CC(OC(c1ccccc1)c1ccccc1)C2` (some centres undefined), for which the “activity change, negative = cytotoxicity” value was 4.04%.

On to `O=C(NC(Cc1cc(=O)[nH]c2ccccc12)C(=O)O)c1ccc(Cl)cc1` (centres undefined), for which the Potency entry was “inactive”.

Regarding `CC(C(=O)O)c1ccc(/C=C2\CCCCC2=O)cc1` (centres undefined), the “activity change, negative = cytotoxicity” value was -5.9%.

Take `Nc1ccn([C@@H]2O[C@H](CO)[C@@H](O)C2O)c(=O)n1` (some centres undefined): the “activity change, negative = cytotoxicity” value is -2.49%.

In the case of `Cc1ccc(Cl)c(Nc2ccccc2C(=O)O)c1Cl`, the “activity change, negative = cytotoxicity” value is 1.48%.

Turning to `N#Cc1ccc(C(c2ccc(C#N)cc2)n2cncn2)cc1`, the Potency entry was “inactive”.
